From the supplement of paper PMC3414501
Counter-ions that a name gives are not always drawn.

What follows are compounds tested on S. cerevisiae BY4741 (wild-type), vegetative growth in YPD (assay: growth sensitivity score (doubling time z-score vs DMSO controls); higher = slower growth, strongly negative scores also mark growth inhibition (complete suppression), active = hit call of the paper).
Procedure, shortened: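 Saccharomyces cerevisiae strains BY4741 and AD1-9 were seeded in rich medium in microtiter plates at an OD600 of 0.065. Compounds were added at a 1:100 dilution of DMSO stock. Optical density was read every 15 min for 24 hours on a Tecan GENios reader. Average doubling time was the time taken to reach a set generation point divided by generation number, and the growth sensitivity score was (compound mean − DMSO-control mean)/DMSO-control SD, using eight DMSO controls per experiment.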
CN1[C@@H](CC(=O)c2ccccc2)CCC[C@H]1C[C@H](O)c1ccccc1 [Lobeline hydrochloride] (stock concentration (mM, diluted 1:100): 10) was tested, and the growth sensitivity score was 0.72 (inactive).
With Cc1sc(N)c(C(=O)c2cccc(C(F)(F)F)c2)c1C (stock concentration (mM, diluted 1:100): 10) the growth sensitivity score was 9.52 (active).
In the case of CN(C)CCC(c1ccc(Cl)cc1)c1ccccn1 (stereo not given) [Chlorpheniramine] (stock concentration (mM, diluted 1:100): 10), the growth sensitivity score is reported as -0.56 (inactive).
With CCCc1nc2c(C)cc(-c3nc4ccccc4n3C)cc2n1Cc1ccc(-c2ccccc2C(=O)O)cc1 [Telmisartan] (stock concentration (mM, diluted 1:100): 10) the growth sensitivity score was 85.7 (active).
With CCC(C)n1ncn(-c2ccc(N3CCN(c4ccc(OCC5COC(Cn6cncn6)(c6ccc(Cl)cc6Cl)O5)cc4)CC3)cc2)c1=O (stereo not given) [Itraconazole] (stock concentration (mM, diluted 1:100): 10.1) the growth sensitivity score was 10.9 (active).
With CN1CCC(=C2c3ccccc3CC(=O)c3sccc32)CC1 [Ketotifen fumarate] (stock concentration (mM, diluted 1:100): 8.9) the growth sensitivity score was 0.49 (inactive).
With CC(COc1ccccc1Cc1ccccc1)N1CCCCC1 (stereo not given) [Benproperine phosphate] (stock concentration (mM, diluted 1:100): 10) the growth sensitivity score was 6.41 (active).
CCOC(=O)[C@H](CCc1ccccc1)N[C@H]1CCc2ccccc2N(CC(=O)O)C1=O [Benazepril hydrochloride] (stock concentration (mM, diluted 1:100): 9.2) was tested, and the growth sensitivity score was 1.72 (inactive).
With CCCCc1nc(Cl)c(CO)n1Cc1ccc(-c2ccccc2-c2nnn[nH]2)cc1 [Losartan potassium] (stock concentration (mM, diluted 1:100): 9.2) the growth sensitivity score was -0.26 (inactive).
In the case of COc1ccnc(C[S+]([O-])c2nc3cc(OC(F)F)ccc3[nH]2)c1OC (stereo not given) [Pantoprazole sodium] (stock concentration (mM, diluted 1:100): 10), the growth sensitivity score is reported as -0.44 (inactive).
In the case of O=C1c2c(O)cc(O)cc2OC(c2ccc(O)c(O)c2)C1O (stereo not given) [Taxifolin] (stock concentration (mM, diluted 1:100): 10.1), the growth sensitivity score is reported as -1.02 (inactive).
For CO[C@H]1/C=C/O[C@@]2(C)Oc3c(C)c(O)c4c(O)c(c(/C=N/N5CCN(C6CCCC6)CC5)c(O)c4c3C2=O)NC(=O)/C(C)=C\C=C\[C@H](C)[C@H](O)[C@@H](C)[C@@H](O)[C@@H](C)[C@H](OC(C)=O)[C@@H]1C [Rifapentine] (stock concentration (mM, diluted 1:100): 10), the growth sensitivity score was 0.15 (inactive).
Cc1ncc([N+](=O)[O-])n1CC(O)CCl (stereo not given) [Ornidazole] (stock concentration (mM, diluted 1:100): 10) was tested, and the growth sensitivity score was -2.78.
In the case of Clc1ccccc1C(c1ccccc1)(c1ccccc1)n1ccnc1 [Clotrimazole] (stock concentration (mM, diluted 1:100): 10), the growth sensitivity score is reported as 62.8 (active).
With Cc1ccc(NC(=O)c2ccc(CN3CCN(C)CC3)cc2)cc1Nc1nccc(-c2cccnc2)n1 [Imatinib mesylate] (stock concentration (mM, diluted 1:100): 8.4) the growth sensitivity score was 0.53 (inactive).
With Cn1c(NCCN(CCO)CCCc2ccc([N+](=O)[O-])cc2)cc(=O)n(C)c1=O [Nifekalant hydrochloride] (stock concentration (mM, diluted 1:100): 9.2) the growth sensitivity score was -0.07 (inactive).
With Cc1ccnc2c1NC(=O)c1cccnc1N2C1CC1 [Viramune] (stock concentration (mM, diluted 1:100): 10) the growth sensitivity score was -1.29 (inactive).
COc1nc(C)nc(Cl)c1NC1=NCCN1 [Moxonidine hydrochloride] (stock concentration (mM, diluted 1:100): 9.2) was tested, and the growth sensitivity score was 0.19 (inactive).
With Nc1ccn([C@@H]2CS[C@H](CO)O2)c(=O)n1 [Lamivudine] (stock concentration (mM, diluted 1:100): 9.9) the growth sensitivity score was -0.39 (inactive).
For CN(CCOc1ccc(NS(C)(=O)=O)cc1)CCc1ccc(NS(C)(=O)=O)cc1 [Dofetilide] (stock concentration (mM, diluted 1:100): 10), the growth sensitivity score was -2.19.
